RE007 growth inh = less growth of the S. pombe RE007 Vpr strain. Potency, µM (series often up to 92.2 µM), inactives show top-dose activity change, negative = less growth, usual class: inhibitors. actives 0.21% (n = 360,000). S. pombe RE007 Vpr strain, BacTiter-Glo ATP luminescence, 24 h; active = well fitted falling curve with a large enough effect; inconclusive = small, poorly fitted or top-dose-only effect; inactive = no such curve, though single readings can be large or run the other way; also: potency is read from the fitted curve at half-maximal effect; % is scaled to controls: 0 for no effect and ±100 for the full control effect; nearly all actives have a fitted effect of over 50% in size
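Fission yeast strain RE007, carrying one chromosomally integrated HIV-1 vpr copy, was seeded at OD 0.01 in PMG+AL medium with 23 nL pinned compound. After 24 h at 30 °C and 99% humidity, viability was read by BacTiter-Glo luminescence.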
SARS PLP yeast = SARS-CoV PLP inhibition in yeast; S. cerevisiae expressing SARS-CoV PLpro, growth rescue; Potency, µM (top dose mostly 32.9 µM), for the others: at the highest dose activity, positive = growth rescue, hits mostly activators; actives 0.19% (n = 330,000); calls by dose curve; also: potency is read from the fitted curve at half-maximal effect; 0% is about no effect; nearly all actives have a fitted effect of over 55% in size
LmPK inh = LmPK (Leishmania mexicana) enzyme inhibition | purified LmPK, Kinase-Glo ATP luminescence, 1 h | Potency, µM (doses to about 57.5 µM), inactives show at the highest dose activity change, negative = inhibition, hits mostly inhibitors | actives 0.37% (n = 290,000); also: potency is read from the fitted curve at half-maximal effect; % is scaled to controls: 0 for no effect and ±100 for the full control effect
Target sequence (Q27686 whole entry, looked up): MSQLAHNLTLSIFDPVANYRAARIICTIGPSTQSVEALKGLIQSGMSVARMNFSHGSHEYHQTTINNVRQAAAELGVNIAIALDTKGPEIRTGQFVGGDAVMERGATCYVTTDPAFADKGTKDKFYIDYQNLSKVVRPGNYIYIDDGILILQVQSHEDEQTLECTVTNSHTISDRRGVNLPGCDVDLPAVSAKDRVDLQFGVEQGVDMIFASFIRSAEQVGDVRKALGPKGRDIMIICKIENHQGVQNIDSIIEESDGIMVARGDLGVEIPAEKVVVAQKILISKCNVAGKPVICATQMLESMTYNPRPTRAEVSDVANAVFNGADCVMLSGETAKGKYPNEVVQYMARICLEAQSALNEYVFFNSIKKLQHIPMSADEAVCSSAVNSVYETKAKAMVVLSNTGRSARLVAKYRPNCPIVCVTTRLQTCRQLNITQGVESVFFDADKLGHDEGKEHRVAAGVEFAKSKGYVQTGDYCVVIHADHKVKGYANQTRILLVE
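In 50 mM imidazole pH 7.2 with 7 mM MgCl2, LmPK (0.1 nM) turned over PEP (0.5 mM) and ADP (0.1 mM) for 1 h at room temperature. Luciferase read-out of ATP.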
AMA1-RON2 inh = disrupts binding of P. falciparum AMA1 to RON2; AlphaScreen AMA1-biotinylated RON2 peptide binding; actives 0.2% (n = 360,000); AID 720542; Potency, µM (highest dose often 58.2 µM), for inactives: at the top dose activity change, negative = inhibition, actives largely listed as inhibitors;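 also: potency is read from the fitted curve at half-maximal effect; 0% = vehicle wells and -100% = peptide control; nearly all actives have a fitted effect of over 45% in size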
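AMA1 (3D7) with his tag at 25 nM final met compounds first, then biotinylated RON2 peptide at 25 nM; detection used donor plus acceptor beads, 10 µg/mL apiece, read by AlphaScreen after 30 min at room temperature.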
TbPYK inhibitor = inhibitors of Trypanosoma brucei pyruvate kinase; Q57TT1; Potency, µM (doses to about 76.8 µM), inactives show at the top dose activity, negative = inhibition, hits mostly inhibitors; TbPYK enzyme, Kinase-Glo Plus ATP luminescence, 45 min; actives 0.12% (n = 410,000); also: potency is read from the fitted curve at half-maximal effect; % is scaled to controls: 0 for no effect and ±100 for the full control effect; nearly all actives have a fitted effect of over 50% in size
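Quantitative HTS: titrated library compounds versus trypanosomal pyruvate kinase in TEA buffer (pH 7.2) containing KCl, MgCl2, BSA and Tween-20. Reactions were initiated with ADP, 130 uM final. Kinase-Glo Plus luminescence was read after 45 min at RT.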
LmPK inh confirm = Confirms inhibition of Leishmania mexicana pyruvate kinase. actives 40% (n = 150). purified LmPK, Kinase-Glo ATP luminescence, 1 h. Potency, µM (highest dose often 57.5 µM), without a hit: at the top dose activity change, negative = inhibition, hits mostly inhibitors. shares compounds with LmPK inh;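 active = compounds giving a full or partial concentration-response curve, as inhibitors or activators; inconclusive = weak, top-dose-only or unclear curve responses; inactive = no response at any tested dose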
An asterisk follows results filed as active; ? = inconclusive; . = not tested or not shown; [ ] = remark or other dose. The list is not random: actives were taken first. Their share in the collection is about 0.81%. Unless noted, calls follow the shape of the dose curve; as a rule, active = well fitted curve in the direction sought with a large enough effect; inconclusive = small, poorly fitted or top-dose-only effect, or another doubt; inactive = no such curve, though single readings can be large; an effect the other way counts as inactive or inconclusive.

SMILES | RE007 growth inh | SARS PLP yeast | LmPK inh | AMA1-RON2 inh | TbPYK inhibitor | LmPK inh confirm
O=c1c2ccccc2sn1-c1cc(S(=O)(=O)N2CCOCC2)ccc1N1CCCC1 | 6% | -2% | 8.9µM* | 47% | ? | ?
O=S(=O)(Nc1ccc(O)c(NS(=O)(=O)c2ccccc2)c1)c1ccccc1 | -1% | -4% | 0.45µM* | -7% | -28% | 4%
CCc1nc2ccc(C(=O)NCc3ccccc3OC)cn2c1N(CC)CCOC | -14%[18.4 µM] | . | . | 0% | -1% | .
c1c2c(cc3sc(N4CCCCC4)nc13)OCO2 | 45µM* | -7% | 7.1µM* | -26% | ? | 18µM*
Cc1ccc(N2C(=O)[C@@H]3C(c4cccnc4)=NO[C@@H]3C2=O)c(C)c1 | 9% | 0% | 3% | -8% | -3% | .
CC(C)[C@@]1(NC(=O)[C@H]2C[C@H]3c4cccc5[nH]cc(c45)C[C@@H]3N(C)C2)O[C@]2(O)[C@H]3CCCN3C(=O)CN2C1=O (tested in a mixture with another compound) | . | . | . | . | 0% | .
COC(=O)CSc1ccc2nnc(-c3ccc(F)cc3)n2n1 | 11% | -1% | 2% | 6% | -21% | 0%
Cc1cc(NC(=O)c2ccccc2)ncc1NC(=O)c1ccco1 | ? | -25% | 14µM* | -11% | ? | 16µM*
O=C(O)c1ccc(NC(=O)[C@H](Cc2ccc(O)cc2)NC(=O)c2ccccc2)cc1 | . | . | . | . | 7% | .
CCOC(=O)/C=C(\C)Sc1cc(=O)oc2ccccc12 | 23% | -37% | 1% | -15% | 0% | .
COc1ccc(C(=O)Nc2ccc(NC(=O)c3ccccn3)cn2)cc1 | -18% | -7% | 3% | 4% | 10% | .
COc1ccc(-n2c3c(c(=O)[nH]c2=O)C(NC(=O)c2ccncc2)(C(F)(F)F)C(=O)N3)cc1 (configuration not stated) | 16% | 6% | -5% | 0% | -1% | .
COc1ccc(NC(=O)c2sc(=O)n(Cc3ccccc3C#N)c2C)cc1OC | -15%[18.4 µM] | . | . | 6% | -1% | .
COc1ccc(CNC(=S)NCc2ccc(OC)cc2)cc1 | -6% | 0% | 1% | 6% | -5% | .
Oc1ccc(O)c2c1C1c3ccccc3C2c2ccccc21 | . | -15% | 2.2µM* | . | . | -8%
O=C(COC(=O)c1ccc(Cl)c([N+](=O)[O-])c1)NC1CCCC1 | -3% | 1% | 3% | -6% | -7% | .
CC(C)Oc1ccc(C(CCNCc2ccc(O)cc2)c2ccccc2)cc1 (configuration not stated) | 6% | -2% | -2% | -2% | 4% | .
CCOc1ccc(N2C(=O)CC(Sc3n[nH]c(-c4ccccc4)n3)C2=O)cc1 (configuration not stated) | ? | -6% | 17% | 57% | -29% | .
Cc1ccc(Cl)cc1N1CCN(S(=O)(=O)c2ccc3c(c2)OCCO3)CC1 | -3% | -7% | 0% | -2% | -7% | 9%
Cc1ccc(N2C(=O)c3ccccc3C2O)nc1 (configuration not stated) | . | -76% | 7.1µM* | . | . | 18µM*
COc1ccc(N=Nc2n(C)c3ccccc3[n+]2C)cc1 | . | -3% | 1.4µM* | . | . | 13µM*
CCc1ccc([C@@H]2C[C@H]3[C@@H](CN2S(=O)(=O)c2ccc(C)cc2)C(=O)C[C@@H](c2ccccc2)N3S(=O)(=O)c2ccc(C)cc2)cc1 | 11% | . | . | -4% | -15% | .
Brc1ccc(N=Nc2ccc3ccccc3n2)cc1 | -1% | -1% | 6.3µM* | ? | ? | 8.2µM*
C[C@]12CC[C@@H]3c4cc(O)c(O)cc4CC[C@H]3[C@@H]1CC[C@@H]2O | -15%[18.4 µM] | 2% | 0.56µM* | ? | ? | ?
O=[N+]([O-])c1cc2oc3c(c2c(C=NCc2ccccc2)c1O)CCCC3 | ? | -14% | 1µM* | 24% | ? | 0.82µM*
SMILES | RE007 growth inh | SARS PLP yeast | LmPK inh | AMA1-RON2 inh | TbPYK inhibitor | LmPK inh confirm
O=c1c2ccccc2nc(-c2ccccc2)n1-c1ccccc1 | 10% | 0% | -1% | -7% | 3% | .
O=C(/C=C/Nc1ccc(Oc2ccccc2)cc1)c1ccco1 | -28% | -2% | 7.9µM* | 1% | ? | 21µM*
Cc1ccc(-n2cnc3c(=O)[nH]cnc32)cc1[N+](=O)[O-] | -14% | . | . | -7% | -4% | .
CCn1c(SCC(=O)Nc2sc3c(c2C#N)CCC(C(C)(C)C)C3)nnc1-c1ccco1 (configuration not stated) | 1% | ? | 5% | 2% | 3% | 7%
O=c1c2ccccc2[se]n1-c1ccccc1 | -21% | -76% | 22µM* | 10% | 8.9µM* | 13µM*
Cc1ccc(Cn2cccc(NC(=O)NC3CCCCC3)c2=O)cc1 | 20% | 1% | 5% | -5% | -2% | -1%
COc1ccc(C(=O)N2CCC[C@@]3(CCN(Cc4ccccc4OC)C3)C2)cc1 | . | . | . | . | 0% | .
COc1ccc(/C=N/NC(N)=S)cc1OC(=O)c1cccc2ccccc12 | 4% | ? | -1% | 6% | -2% | -1%
N#CC(=C1C=CC(=NO)C(Cl)=C1)c1ccc(Cl)cc1 | -10% | . | . | ? | -6% | .
Cc1cc(CN(C)Cc2cn(C)nc2-c2ccc(Oc3ccccc3)cc2)on1 | -5% | 0% | -5% | -6% | 2% | 4%
CN1C(=O)CC(N2CCN(CCN=CC3=C(O)CC(C)(C)CC3=O)CC2)C1=O (configuration not stated) | -17% | 1% | -2% | 48% | -5% | .
COc1ccc(-c2cc3nc(C)n(N)c(=O)c3s2)cc1 | 11µM* | -7% | 2µM* | 0% | ? | 2.9µM*
Cc1c(C(=O)NC(=S)Nc2ccc(NC(=O)c3cccs3)cc2)oc2ccccc12 | 0% | -38% | 7.1µM* | 0% | -2% | -13%
CN(Cc1cn(C)nc1-c1cccc(Cl)c1)Cc1nccn1C | 8% | 0% | 2% | 52% | -8% | -1%
CC(C)CN=Cc1c(O)c([N+](=O)[O-])cc2oc3c(c12)CCCC3 | ? | -99% | 10µM* | 13% | -22% | ?
CCCC(=O)O[C@]1(C(=O)CCl)[C@H](C)C[C@@H]2[C@H]3CCC4=CC(=O)C=C[C@]4(C)[C@@]3(F)C(=O)C[C@@]21C | . | . | . | . | 3% | .
Cc1ccccc1-c1nc(-c2ccccn2)no1 | ? | -20% | 2.5µM* | 19% | ? | 12µM*
COc1ccc(OC)c2c1C(=O)c1ccccc1C2=O | -8% | -25% | -15% | -13% | 0% | .
CCn1nc(C)c(/C=N/NC(=S)Nc2ccc(Cl)cc2Cl)c1C | -9% | 18% | 7% | 65% | -6% | .
Cc1nc2cc(-c3ccccc3)sc2c(=O)n1N | ? | -10% | 2.2µM* | -1% | 10µM* | 4.6µM*
Oc1ccc(CNc2cccc(F)c2F)c2cccnc12 | . | 2% | . | . | . | .
Fc1cccc(-c2n[nH]c(=S)n2-c2ccccc2)c1 | 7% | -3% | ? | 80% | ? | .
Cc1ccc(C)n1-c1c(C(=O)NCC(C)c2ccccc2)sc2ncccc12 (configuration not stated) | . | . | . | . | 0% | .
COc1ccc(C(=O)N=c2nc3ccccn3s2)cc1 | ? | -6% | ? | -5% | -10% | 16µM*
